Only some compounds are listed: those with a hit (about 3.5% of all), similar ones and a draw of the others.
Mtb hypoxia rep = PubChem AID 1159583; M. tuberculosis hypoxia-regulated fluorescent reporter, fluorescence; fluorescence inhibition, % (no concentration beside the values); 0.1% of 300,000 active; in the data active = fluorescence inhibition mostly above about 23%, no sharp cut-off; inactive = mostly below about 17%
FBA Mtb inh = Mtb FBA enzyme inhibitors, primary screen, biochemical, fluorescence, strain H37Rv. purified M. tuberculosis FBA, fluorescence read-out. Fructose-bisphosphate aldolase (Mycobacterium tuberculosis (strain ATCC 25618 / H37Rv)), …. inhibition, % at 1 µM. AID 588726, 2011. 2.3% of 360,000 active;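 also: 0% = vehicle and 100% = reference inhibitor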
GDH-TPI counter-1 = GDH-TPI coupling enzyme inhibitors, primary screen, artefact control for M. tuberculosis FBA inhibitor project, biochemical, absorbance, full deck | 1.2% of 360,000 active | inhibition, % at 4.8 µM | GDH-TPI coupled enzyme counterscreen, NADH absorbance; in the data active = inhibition above about 30%;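 also: 0% = DMSO wells and 100% = wells lacking the enzyme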
Rv3671c inh = Rv3671c serine protease inhibitors, primary screen, biochemical, fluorescence polarization, M. tuberculosis H37Rv; inhibition, % at 5.96 µM; 0.048% of 320,000 active; in the data active = inhibition above about 38%;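 also: extracellular domain of Rv3671c used as enzyme; 0% = enzyme with DMSO and 100% = no enzyme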
Target sequence (P9WHR9 whole entry, looked up, the tested form may be a part): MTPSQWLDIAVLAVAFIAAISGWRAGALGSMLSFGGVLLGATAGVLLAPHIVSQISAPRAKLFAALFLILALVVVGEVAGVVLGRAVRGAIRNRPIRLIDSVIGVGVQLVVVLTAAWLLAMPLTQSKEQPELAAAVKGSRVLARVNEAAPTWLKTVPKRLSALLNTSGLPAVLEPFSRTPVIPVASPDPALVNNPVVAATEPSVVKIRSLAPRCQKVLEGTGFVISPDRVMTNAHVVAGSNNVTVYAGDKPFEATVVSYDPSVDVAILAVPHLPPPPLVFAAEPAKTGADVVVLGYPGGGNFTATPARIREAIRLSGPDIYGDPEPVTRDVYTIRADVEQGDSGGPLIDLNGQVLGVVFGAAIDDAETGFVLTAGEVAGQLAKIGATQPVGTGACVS
Mtb UGM inh = M. tuberculosis UGM enzyme inhibitors, primary screen, biochemical, fluorescence polarization, single point. purified UGM, fluorescence polarization probe displacement. inhibition, % at 10 µM. UDP-galactopyranose mutase (Mycobacterium tuberculosis (strain ATCC 25618 / H37Rv)), …. 0.06% of 320,000 active; in the data active = inhibition above about 10%, passing the limit was not always enough
FadD28 FP inh = inhibitors of FadD28 bisubstrate probe binding, primary screen, biochemical, fluorescence polarization, single point | inhibition, % at 12.5 µM | Mycobacterium tuberculosis FadD28 fatty-acid-AMP ligase | AID 588549, 2011 | 0.22% of 360,000 active; in the data active = inhibition above about 8.5%, passing the limit was not always enough
Mtb FBA confirm = M. tuberculosis aldolase blockers, biochemical, fluorescence, strain H37Rv, confirmation. shares compounds with FBA Mtb inh. purified M. tuberculosis FBA, fluorescence read-out. inhibition, % at 1 µM. 78% of 5,600 active. AID 651616, 2012;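 also: 0% = vehicle wells and 100% = reference inhibitor wells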
GDH-TPI counter-2 = GDH-TPI coupling enzyme inhibitors, artefact control for M. tuberculosis FBA inhibitor project, biochemical, fluorescence, high throughput | shares compounds with FBA Mtb inh | GDH-TPI coupled enzyme counterscreen | inhibition, % at 1 µM | 81% of 5,600 active | AID 652141, 2013; in the data active = inhibition above about 10%
GDH-TPI DR = GDH-TPI coupling enzyme inhibitors, dose response, artefact control for M. tuberculosis FBA inhibitor project, biochemical, fluorescence, IC50. shares compounds with FBA Mtb inh. GDH-TPI coupled enzyme assay, artifact counterscreen. IC50, µM. 79% of 170 active; call rule not given here
* marks the source's active call; other numbers are inactive results. Rule as the data show it, unless noted: active = inhibition above about 27%; inactive = the rest.

How did CC(=O)Nc1ccc(-c2cc(C(=O)O)c3ccc(C)cc3n2)cc1 do in these assays?
Mtb hypoxia rep: 2; FBA Mtb inh: 47*; GDH-TPI counter-1: 0; Rv3671c inh: 6; Mtb UGM inh: 0; FadD28 FP inh: -4; Mtb FBA confirm: 5; GDH-TPI counter-2: -5

What do the screens show for `Cn1c(=O)nc2n(Cc3ccccc3)c3ccccc3cc-2c1=O`?
Mtb hypoxia rep: 9; FBA Mtb inh: 85*; GDH-TPI counter-1: 7; Rv3671c inh: -13; Mtb UGM inh: -3; FadD28 FP inh: -3; Mtb FBA confirm: 72*; GDH-TPI counter-2: 52*

What do the screens show for `Cc1ccc2nc(Cl)c(C=NNC(=O)C3CC3c3ccccc3)cc2c1` (centres undefined)?
Mtb hypoxia rep: 2

What do the screens show for `CCOC(=O)c1c(N=CC2=C(O)CC(C)(C)CC2=O)sc2c1CCCC2`?
Mtb hypoxia rep: 3

How did CCCCN(CC)CCNC(=O)c1cc2c(-c3ccc(Cl)cc3)nn(C)c2s1 do in these assays?
FBA Mtb inh: 77*; GDH-TPI counter-1: 1; Rv3671c inh: -14; Mtb UGM inh: -2; FadD28 FP inh: -17; Mtb FBA confirm: 5; GDH-TPI counter-2: -4

Results for Cn1c(=O)c2cc(NC(=O)Nc3cccnc3)ccc2n1-c1ccc(C(C)(C)C)cc1 ?
FBA Mtb inh: 31*; GDH-TPI counter-1: 5; FadD28 FP inh: -3; Mtb FBA confirm: 27; GDH-TPI counter-2: 14*

How did O=c1c2ccccc2c(/C=N/n2cnnc2)c(O)n1-c1ccccc1F do in these assays?
Mtb hypoxia rep: -5; FBA Mtb inh: 33*; GDH-TPI counter-1: 16; Rv3671c inh: 1; Mtb UGM inh: 4; FadD28 FP inh: 3; Mtb FBA confirm: 3; GDH-TPI counter-2: 2

How did O=C(/C=C/c1ccc2c(c1)OCCO2)c1ccccc1 do in these assays?
Mtb hypoxia rep: 23; FBA Mtb inh: -1; GDH-TPI counter-1: 14; Rv3671c inh: -10; Mtb UGM inh: 0; FadD28 FP inh: -2

How did COc1cc(OC)c(C(=O)/C=C/c2ccc(OCc3ccccc3)c(OC)c2)c(OC)c1 do in these assays?
Mtb hypoxia rep: 11; FBA Mtb inh: 0; GDH-TPI counter-1: 17; Mtb UGM inh: 1; FadD28 FP inh: -3

Results for COC(=O)NN=Cc1c(C)cc(C)cc1C ?
Mtb hypoxia rep: 8

Results for COc1ccc(-c2nnc(-c3cccnc3)o2)cc1 ?
Mtb hypoxia rep: 22; FBA Mtb inh: 83*; GDH-TPI counter-1: -3; Rv3671c inh: 5; Mtb UGM inh: -2; FadD28 FP inh: -2; Mtb FBA confirm: 154*; GDH-TPI counter-2: 126*

Results for CN(C)CCCNC(=S)NCCNc1nc2cc3c(cc2cc1C#N)OCO3 ?
Mtb hypoxia rep: -1; FBA Mtb inh: 70*; GDH-TPI counter-1: 7; Rv3671c inh: -6; Mtb UGM inh: 1; FadD28 FP inh: -2; Mtb FBA confirm: 65*; GDH-TPI counter-2: 47*

How did O=C(C[n+]1cccc(C=NO)c1)N1CCCc2ccccc21 do in these assays?
Mtb hypoxia rep: -3

How did CC(C)NC(=O)COc1ccc2c(c1)C(=O)CC(C)(C)O2 do in these assays?
Mtb hypoxia rep: 15; FBA Mtb inh: 71*; GDH-TPI counter-1: 9; Rv3671c inh: 5; Mtb UGM inh: 7; FadD28 FP inh: 0; Mtb FBA confirm: active; GDH-TPI counter-2: 186*

How did O=S(=O)(O)c1cc(O)c2cc(Nc3ccccc3)ccc2c1 do in these assays?
Mtb hypoxia rep: 10; FBA Mtb inh: 48*; GDH-TPI counter-1: 17; FadD28 FP inh: 28*; Mtb FBA confirm: 91*; GDH-TPI counter-2: 98*

How did O=C(CSc1c2c(nc3cc(Cl)ccc13)CCCC2)NCCN1CCOCC1 do in these assays?
Mtb hypoxia rep: 16; FBA Mtb inh: 1; GDH-TPI counter-1: 3; Rv3671c inh: -4; Mtb UGM inh: -1; FadD28 FP inh: -4

What do the screens show for `COCCNC(=O)c1c(N)n(CCC2=CCCCC2)c2nc3ccccc3nc12`?
Mtb hypoxia rep: 4; FBA Mtb inh: 54*; GDH-TPI counter-1: 13; Rv3671c inh: -20; Mtb UGM inh: 1; FadD28 FP inh: -4; Mtb FBA confirm: 77*; GDH-TPI counter-2: 56*

Results for Cc1ccc(C)c(S(=O)(=O)Nc2ccccc2C(=O)Nc2ccc(S(=O)(=O)Nc3ncccn3)cc2)c1 ?
Mtb hypoxia rep: 7; FBA Mtb inh: 106*; GDH-TPI counter-1: -2; Rv3671c inh: -18; Mtb UGM inh: 2; FadD28 FP inh: -2; Mtb FBA confirm: active; GDH-TPI counter-2: active

How did COc1cc(/C=N/c2oc(-c3ccccc3)cc2C#N)ccc1O do in these assays?
FBA Mtb inh: 47*; GDH-TPI counter-1: 48*; Rv3671c inh: -8; Mtb UGM inh: 2; FadD28 FP inh: 1; Mtb FBA confirm: active; GDH-TPI counter-2: active

Results for C=CCn1c(NC(=O)c2ccc(Br)o2)c(C(=O)OCC)sc1=S ?
Mtb hypoxia rep: 4; FBA Mtb inh: 7; GDH-TPI counter-1: 20; Rv3671c inh: 2; Mtb UGM inh: -1; FadD28 FP inh: 1

What do the screens show for `O=C(Nc1ccccc1)/C(=C\c1cccs1)NC(=O)c1ccccc1`?
Mtb hypoxia rep: -7; FBA Mtb inh: -1; GDH-TPI counter-1: 23; Rv3671c inh: -3; Mtb UGM inh: 0; FadD28 FP inh: 0

How did O=C(COc1ccc2ccc(=O)oc2c1)NC(Cc1ccc(Cl)cc1)C(=O)O (centres undefined) do in these assays?
FBA Mtb inh: 18; GDH-TPI counter-1: 14; Rv3671c inh: 2; Mtb UGM inh: 1; FadD28 FP inh: -4

Results for Nc1c(C(=O)NCc2ccco2)c2nc3ccccc3nc2n1CCN1CCOCC1 ?
Mtb hypoxia rep: 7; FBA Mtb inh: 72*; GDH-TPI counter-1: 14; Rv3671c inh: -10; Mtb UGM inh: 0; FadD28 FP inh: -5; Mtb FBA confirm: 108*; GDH-TPI counter-2: 89*

What do the screens show for `COc1cc2c(-c3ccccc3)c(C)oc2cc1C=NNC(N)=S`?
Mtb hypoxia rep: 9

Compound activity (PubChem BioAssay)
